Screening results: PubChem BioAssay, National Center for Advancing Translational Sciences (NCATS)
Shown is part of a subset that was picked to be rich in hits.
Pf Dd2 growth = inhibitors of Plasmodium falciparum Dd2 growth. actives 4.3% (n = 120,000). AID 1347417. P. falciparum Dd2 growth, SYBR Green, 72 h. Potency, µM (doses to about 28.9 µM), for the others: at the highest dose activity, negative = inhibition, hits mostly inhibitors; active = well fitted inhibition curve with a large enough effect;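 note: plate controls were DMSO vehicle for no effect and reference drug for full effect; nearly all actives have a fitted effect of over 65% in size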
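Infected erythrocytes (Dd2, 0.3% parasitemia, 2.5% hematocrit final) are added to compound in RPMI-1640/Albumax II medium, grown 72 h at 37C in low oxygen, then lysed with saponin/Triton-X containing SYBR Green and read by fluorescence.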
An asterisk follows results filed as active; i = inactive; [ ] = remark or other dose. Potency is the fitted concentration of half-maximal effect.

SMILES	Pf Dd2 growth
CS(=O)(=O)Nc1ccc(C2(C(=O)NCc3ccc4c(c3)OCO4)CCCCC2)cc1	i
O=C(Cc1ccc(Cl)cc1)Nc1cccc(-c2nnc3n2CCCC3)c1	i
CN(CCOc1ccccc1)Cc1nc(-c2ccccn2)no1	-7%
CCOC(=O)c1ccccc1NC(=O)C1CCN(c2ncnc3c2nc2n3CCCCC2)CC1	-7%
CCC(O)c1nc2ccccc2n1Cc1cccc(Cl)c1 (stereo not given)	-23%
CCOc1cccc(CNc2ccc(O)cc2)c1OCc1ccccc1Cl	i[5.79 µM]
Cc1ccc2c(c1)sc1nc(-c3cc4cc(Cl)ccc4oc3=O)cn12	i
CC(C)N1C(=O)C2(CCCC2)C1C(=O)NCCCN1CCN(c2ccccc2)CC1 (stereo not given)	-12%
COc1ccc(NC(=O)CSc2nc(-c3ccccc3)c3ccccc3n2)cc1	27%
CC(C)CNC(=O)NCC(=O)N1CCCCCNC(=O)CC1c1ccccc1 (stereo not given)	12%
CC(C)c1cc(C(=O)N[C@@H]2COCC[C@@H]2OCc2cscn2)cs1	-13%
COc1ccc(CCNC(=O)c2ccc3c(c2)N(C)C2CCCCN2C3=O)cc1OC (stereo not given)	i
Cc1ccccc1CSc1ncc(Cl)c(C(=O)NCc2ccccc2)n1	5%
O=C(NCCCc1nc2ccccc2n1Cc1cccc(Cl)c1)c1ccco1	-15%
CCc1ccc(NC(=O)CCc2c(C)nc3nc(-c4cc(OC)cc(OC)c4)nn3c2C)cc1	i
CN(Cc1cccnc1)c1nc2c(c(=O)[nH]1)CCN(Cc1ccc3[nH]ccc3c1)CC2	40%[5.79 µM]
c1ccc(-c2cc(Cn3cc(-c4cncnc4)nn3)on2)nc1	-1%
Cc1cc(-n2nnnc2N2CCN(C(=O)Nc3ccc(C)c(F)c3)CC2)ccc1F	5µM*
O=C(CCC1CCCN(CC2=Cc3cc(Cl)ccc3OC2)C1)Nc1ccccc1F (stereo not given)	i
COc1ccc(-c2nn(-c3ccccc3C)cc2CN2CCCN(C)CC2)cc1F	7.9µM*
CCOc1ccc(NC(=O)CN2C(=O)COc3ccc(S(=O)(=O)Nc4ccccc4)cc32)cc1	12%
COc1ccccc1Nc1sc(C(=O)c2ccc(F)cc2)c(N)c1S(=O)(=O)c1ccc(C)cc1	-29%
CCc1ccc(C(=O)N2CCC(c3n[nH]c(=O)n3Cc3ccc(F)cc3)CC2)cc1	-26%
C=CCCC(CN1CCCC1)Oc1ccc(-c2ccccc2)nn1 (stereo not given)	11µM*
Cc1ccc(C2=Nc3ccccc3N(CC(=O)Nc3cccc(F)c3)C(=O)C2)cc1C	8.9µM*
SMILES	Pf Dd2 growth
CCOc1ccccc1C(=O)N1[C@@H]2CC[C@H]1CC(NC(=O)c1cnc(C)cn1)C2 (stereo not given in full)	-14%
Cc1ccc(C2C=C(c3ccccc3)Nc3nc(NS(=O)(=O)c4ccc(C)cc4)nn32)cc1 (stereo not given)	-14%
CCC1CCCCN1C(=O)c1sc(-n2nc(C)c(Cc3ccccc3)c2C)nc1C (stereo not given)	-1%
CC(C)N(Cc1ccccc1)C(=O)c1cc2ccc3cccnc3c2[nH]1	13µM*
COCc1nc(C2CCCNC2)no1 (stereo not given)	58%
Clc1cccc(CN2CC[C@H](c3nc4ccccc4[nH]3)C2)c1	i
CCn1c(CN2CCN(C)CC2)nc2ccccc21	-23%
O=[S+]1([O-])NCC2(CCN(Cc3ccsc3)CC2)Nc2ccccc21	-23%
CCCc1ccc(S(=O)(=O)N2CCN(C3CCN(CCOC)C3=O)CC2)cc1 (stereo not given)	i
CCOc1ccc(C(=O)N2CCC3(CC2)C(=O)N(C)c2ccccc23)cc1OCC	13µM*
Cn1cc(C(=O)N2CC(Oc3ccc(-c4nc(-c5ccccc5)no4)cc3)C2)cn1	25%[5.79 µM]
O=C(NC1CCN(Cc2ccccc2)CC1)C1CCc2ncc(-c3ccsc3)n2C1 (stereo not given)	8.9µM*
O=C(Cc1c[nH]c2ncc(-c3ccccc3Oc3ccccc3)cc12)NCc1cccnc1	i
Cc1ccc(CN2CCC3(CC2)CCN(C(=O)C2CCC2)CC3CO)s1 (stereo not given)	-19%
CO[C@H]1[C@H](NC(=O)c2ccc(C)c(O)c2)c2ccccc2C12CCNCC2	-6%
Cc1cc(N2CCCCC2)nc2ccc(NC(=O)c3cccc(F)c3)cc12	i
CCOC(=O)c1noc2nc(C)n(CC(=O)Nc3ccc(OC)c(Cl)c3)c(=O)c12	26%
CN(C)CCC(=O)N1Cc2ccccc2CC2(CCCCN2C)C1 (stereo not given)	-34%
CC1CCN(c2ncnc3c2CN(c2ccccc2)C(=O)N(C)C3)C1 (stereo not given)	i
Cc1cccc(C(=O)N2CCCN(Cc3ccncc3)C(c3ccccc3)CC(=O)NCC2)c1 (stereo not given)	2.2µM*
COc1ccc(CCC(=O)N2CCC[C@H]2c2nc(-c3ccc(OC)c(OC)c3)no2)cc1	i
CN(C)CC(=O)Nc1ccc2n(c1=O)C[C@H]1C[C@@H]2CN(C(=O)c2ccc(F)cc2)C1	i
CC(C)C(=O)N1CCC(N2C(=O)C3(CCCC3)C2c2ccccc2)CC1 (stereo not given)	-6%
CC1CCn2c(nc3cc(C(=O)NCc4ccc(F)cc4)ccc32)C1 (stereo not given)	-22%
Cc1cnc(NC(=O)c2ccc3c(c2)OCCN(Cc2ncccn2)C3)s1	i
SMILES	Pf Dd2 growth
CCc1nn(CC(=O)NCCCN2CCN(C)CC2)c(=O)c2cc3occc3n12	57%
COC(=O)N1CCn2cc(C(=O)Nc3ccc(Cl)cc3Cl)nc2C1	-5%
O=C1NCc2ccccc2CC12CCN(Cc1ccccc1OC(F)(F)F)CC2	-12%
CCCN(CCC)CC(O)Cn1cc(/C=C/C(=O)c2ccc(C)cc2)c2ccccc21 (stereo not given)	1.1µM*
O=C(C1CN(c2ccc(F)cc2)C(=O)N1)N1CCOCC1 (stereo not given)	3%[44.1 µM]
Cc1ccc(C)c(S(=O)(=O)N2CCC(CC(=O)NCc3ccccc3)C2)c1 (stereo not given)	16%
O=C(Nc1ccccc1Br)c1cc(S(=O)(=O)NC2CCCCC2)ccc1F	i
CCOc1ccc(Nc2oc(/C=C/c3ccc(OC)c(OC)c3)nc2C#N)cc1	i
CC1CCN(C(=O)CC(c2ccc(Cl)cc2)c2cn(C)c3ccccc23)CC1 (stereo not given)	7.9µM*
CC1CCCN(c2ncnc3c2CN(c2ccc(Cl)cc2)C(=O)CN3C)C1 (stereo not given)	10µM*
O=C1Nc2ccc(-c3ccc4c(c3)OCO4)cc2C(=O)N2CCN(C(=O)c3cccs3)C[C@@H]12	13µM*
Clc1ccc2nc(N3CCC(NCCc4cccnc4)CC3)sc2c1	11µM*
Cc1cccc(NC(=O)N2CCC(Cc3nc(-c4ccccc4)n[nH]3)CC2)c1	1.6µM*
O=C(c1ccccc1)N1CCC(NCCN2CCCCC2CO)CC1 (stereo not given)	-7%
COc1ccc(OCC(=O)Nc2ccccc2C(=O)OCc2cc(=O)n3nc(C)sc3n2)cc1	i
Cc1ccc2nc(Cl)c3cc(C(=O)NC4CCCCCC4)sc3c2c1	-6%
Cc1cc(C)n(-c2nc3ccccc3nc2Nc2cc(C(=O)O)ccc2C)n1	21%
